Measurements from PMC4336329 (PLoS ONE, 2015).
The whole screen tested about 310,000 compounds, of which about 14,000 (4.5%) showed an effect of 50% or more. The effect is printed as a negative number. The list comes from a sample in which strong results are over-represented; it also holds similar structures and randomly drawn compounds.

These compounds were tested against human ether-à-go-go-related gene (hERG) potassium channel (human, UniProt Q12809) (assay: primary screen, population patch clamp on CHO cells stably expressing hERG; higher = less effect of the substance).
human ether-à-go-go-related gene (hERG) potassium channel, sequence (Q12809 whole entry, looked up): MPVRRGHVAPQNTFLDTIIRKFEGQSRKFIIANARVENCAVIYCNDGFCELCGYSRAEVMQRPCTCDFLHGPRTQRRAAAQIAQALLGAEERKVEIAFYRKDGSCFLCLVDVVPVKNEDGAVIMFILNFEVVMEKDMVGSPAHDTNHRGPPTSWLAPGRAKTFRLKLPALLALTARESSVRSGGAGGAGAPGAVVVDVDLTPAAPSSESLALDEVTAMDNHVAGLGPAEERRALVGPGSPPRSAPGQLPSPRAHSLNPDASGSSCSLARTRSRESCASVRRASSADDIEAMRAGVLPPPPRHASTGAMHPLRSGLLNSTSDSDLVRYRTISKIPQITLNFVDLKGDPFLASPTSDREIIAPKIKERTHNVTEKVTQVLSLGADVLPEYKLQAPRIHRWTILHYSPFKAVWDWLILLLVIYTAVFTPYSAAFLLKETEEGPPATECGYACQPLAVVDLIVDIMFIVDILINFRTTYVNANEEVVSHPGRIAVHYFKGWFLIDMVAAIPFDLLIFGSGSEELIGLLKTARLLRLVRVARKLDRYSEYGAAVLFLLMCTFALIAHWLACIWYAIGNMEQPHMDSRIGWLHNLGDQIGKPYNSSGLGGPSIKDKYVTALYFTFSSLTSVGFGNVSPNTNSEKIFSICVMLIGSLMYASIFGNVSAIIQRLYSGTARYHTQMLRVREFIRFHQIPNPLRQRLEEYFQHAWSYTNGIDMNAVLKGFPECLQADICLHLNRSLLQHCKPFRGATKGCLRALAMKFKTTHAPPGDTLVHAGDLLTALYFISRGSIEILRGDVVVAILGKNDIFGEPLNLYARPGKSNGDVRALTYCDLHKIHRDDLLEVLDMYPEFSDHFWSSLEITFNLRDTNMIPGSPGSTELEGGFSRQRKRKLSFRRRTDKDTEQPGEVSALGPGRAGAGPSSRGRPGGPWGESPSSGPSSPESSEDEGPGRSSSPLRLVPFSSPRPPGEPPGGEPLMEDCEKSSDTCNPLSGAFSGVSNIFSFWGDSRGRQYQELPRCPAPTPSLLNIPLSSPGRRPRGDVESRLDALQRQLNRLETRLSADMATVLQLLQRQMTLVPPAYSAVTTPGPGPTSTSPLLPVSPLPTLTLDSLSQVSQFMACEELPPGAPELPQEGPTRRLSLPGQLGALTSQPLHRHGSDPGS
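Further: peak tail current of the secondary pulse compared with the same well before compound.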

Row | Structure (SMILES) | hERG current change (%, negative = inhibition) at 10uM [%]
1 | CC(C)CNC(=O)CC(=O)NN=C1CCCC1 | 19.5
2 | Cc1ccc(C(=O)Nc2ccc(C)c(S(=O)(=O)N3CCOCC3)c2)c(C)c1 | -51
3 | CCOC(=O)C1CCCN(C(=O)/C=C/c2ccccc2[N+](=O)[O-])C1 (stereo not drawn) | -12.6
4 | CNC(=O)COC(=O)c1cc(NC(=O)c2ccco2)c(OC)c(OC)c1 | 2.4
5 | CCOC(=O)N1CCN(C(=O)/C=C/c2ccc([N+](=O)[O-])cc2)CC1 | -70.6
6 | Cl.NC(N)=NC(=O)c1nc(Cl)c(N)nc1N.O | -0.314
7 | Cc1cccc(NC(=O)c2ccc(S(=O)(=O)N3CCC(C)CC3)cc2)n1 | -59.2
8 | CN1CCN(c2ccc(NC(=O)CN3CCOCC3)cc2F)CC1 | 24.5
9 | CN=C(NC1CCCCC1)c1ccc([N+](=O)[O-])cc1 | 1.68
10 | FC(F)(F)c1cccc(Cc2noc(CN3CCSCC3)n2)c1 | 0.814
11 | CCCCCC(O)(CCN1CCCCC1)c1ccccc1.Cl (stereo not drawn) | -82.4
12 | CCn1c(=O)c(C(=O)CN2c3ccccc3CC2C)c(N)n(Cc2ccccc2)c1=O (stereo not drawn) | 3.42
13 | Cc1cc(/C=N/O)c(C)n1-c1ccc(Br)cc1 | -34.2
14 | CCOc1ccc(NC(=O)C(=O)NCCN2CCN(S(=O)(=O)c3ccccc3)CC2)cc1 | -8.75
15 | CCn1cc(/C=C/C(=O)Nc2ccn(Cc3c(F)c(F)cc(F)c3F)n2)cn1 | -14.9
16 | CN1CCc2c(c3ccccc3n2C)C1.Cl | 11.4
17 | CN(C)CCCN(C(=O)c1ccc(S(=O)(=O)N2CCCC2)cc1)c1nc2ccc(Br)cc2s1.Cl | -47.9
18 | CCOC(=O)C1CCCN(C(=O)c2ccc(Cl)c(S(=O)(=O)N3CCCCC3)c2)C1 (stereo not drawn) | -13.8
19 | COc1cccc(NC(=O)CCN2C(=O)c3ccccc3Sc3ncccc32)c1 | 12.7
20 | COc1ccc(CCC(=O)Nc2ccc(N3CCOCC3)cc2)cc1 | -12.9
21 | O=C1C2C3C=CC(C4CC34)C2C(=O)N1Cc1ccco1 (stereo not drawn) | 4.37
22 | O=C(c1ccc(Cl)c(S(=O)(=O)N2CCOCC2)c1)N1CCN(Cc2ccccc2)CC1 | -25.3

Row | Structure (SMILES) | hERG current change (%, negative = inhibition) at 10uM [%]
23 | Cn1c(C2=C(O)CN(c3ccccc3)C2=N)nc2ccccc21 | -13.2
24 | CCCSc1cc(N2CCCC2)nc(-c2ccccc2)n1 | 15.5
25 | O=S(=O)(Nc1ccc(-c2ccc3nncn3n2)cc1)c1cccs1 | 15.4
26 | Cc1cc(S(=O)(=O)N2CCOCC2)ccc1OCC(=O)Nc1cccc(C(F)(F)F)c1 | 19.8
27 | CCS(=O)(=O)Nc1ccc(C2=NN(C(=O)c3ccco3)C(c3ccc(C)cc3)C2)cc1 (stereo not drawn) | -21
28 | CCOc1ccc(C(C)(N)C(=O)O)cc1 (stereo not drawn) | -2.39
29 | N#Cc1c(-c2ccccc2)nc(-c2ccncc2)[nH]c1=O | -71.5
30 | COc1ccc(-c2nc(CN3CCCCC3c3cccnc3)c(C)o2)c(F)c1 (stereo not drawn) | -35.9
31 | C=CCOc1ccc(CNn2cn[nH]c2=S)cc1OCC | 12.7
32 | C=CCn1c(COc2ccccc2OC)nc2ccccc21 | -0.267
33 | CC(C)Oc1ccc(C(=O)Nc2ccc(Cl)c(S(=O)(=O)Nc3ccc(Cl)cc3)c2)cc1 | 2.46
34 | Cn1cc(CN2CCC(C(O)c3cccs3)CC2)c(-c2cccc(Cl)c2)n1 (stereo not drawn) | -57
35 | Cc1cccc(-n2ncc3c(N4CC(C)CC(C)C4)ncnc32)c1 (stereo not drawn) | 8
36 | COc1cc(C(F)(F)F)c(C(=O)N(C)Cc2cc(Cl)cc(Cl)c2)cn1 | -18.9
37 | COCCNC(=O)C(c1ccc(F)cc1)N(CCOC)C(=O)CCC(=O)Nc1nccs1 (stereo not drawn) | 0.0239
38 | CCn1cc(C(=O)NCCc2ccccc2)c(=O)c2cc(S(=O)(=O)N3CCCC3)ccc21 | 1.7
39 | CN(C)C(=S)c1ccc2ccccc2n1 | 17.1
40 | O=C(O)c1ccc(NS(=O)(=O)c2ccc(NC(=O)c3ccccc3Cl)cc2)cc1 | 19
41 | COc1ccccc1C(=O)Nc1ccnn1C1CCN(Cc2ncc[nH]2)CC1 | -16.3
42 | Brc1ccccc1OCCN1CCCC1 | -1.74
43 | Cl.OC(CN1C2=NCCCN2c2ccccc21)c1ccc2c(c1)OCO2 (stereo not drawn) | -70.2
44 | CCc1c(C)nc2cc(-c3cccc(Br)c3)[nH]n2c1=O | -3.6

Row | Structure (SMILES) | hERG current change (%, negative = inhibition) at 10uM [%]
45 | COc1ccc(N2CCN(CCC(O)c3ccc4ccccc4c3)CC2)cc1 (stereo not drawn) | -68.3
46 | COc1ccc(C(C(=O)NC2CCCC2)N(Cc2cccnc2)C(=O)Cc2cccs2)cc1OC (stereo not drawn) | -1.66
47 | COc1cc(O)c(C(CCN2CCCCC2)c2ccc3c(c2)OCO3)c(OC)c1 (stereo not drawn) | -78.3
48 | COCCCn1c(C)nnc1SCC(=O)NNC(=O)COc1ccc(Cl)cc1 | 22.6
49 | CSc1ccc(-c2sc(Nc3ccccc3)n[n+]2-c2ccccc2)cc1.[Cl-] | -46.2
50 | COc1ccc(C(=O)O)cc1S(=O)(=O)N(C)C | 16.6
51 | CCOCCn1c(COc2ccccc2)nc2ccccc21 | -33.6
52 | CC(=O)NC(Cc1cc(C)ccc1C)C(=O)N1CCN(C(=O)c2ccccc2Br)CC1 (stereo not drawn) | -0.358
53 | OC(COc1cc(Cl)c(Cl)cc1Cl)CN1CCN(c2ncccn2)CC1 (stereo not drawn) | -11.3
54 | CN(CCc1ccccc1)Cc1c[nH]c2ccccc12.O=C(O)C(=O)O | -56.7
55 | Cc1ccnc(SC2CC(=O)N(c3ccc([N+](=O)[O-])cc3)C2=O)n1 (stereo not drawn) | -26.8
56 | O=C(NCc1cccnc1)c1cccs1 | 11.7
57 | COc1ccccc1CNS(=O)(=O)c1c(C)nc2scc(C)n2c1=O | -8.78
58 | CC(C)c1ccc(OCC(O)CN2CCN(c3ccccn3)CC2)cc1.Cl (stereo not drawn) | -63.7
59 | COc1ccc(C2c3ccc4ccccc4c3Oc3ncn(CCO)c(=N)c32)cc1 (stereo not drawn) | -74.2
60 | CCn1c(=O)cc(OCC(=O)NCCCN2CCC(C)CC2)c2ccccc21 | -8.39
61 | Cc1ccc(S(=O)(=O)C2(C(=O)Nc3cccc(F)c3)CC2)cc1 | 0.141
62 | CC(C)C[C@H]1CN=C(Nc2ccccc2)N1CC(C)C | -3.04
63 | O=C(COC(=O)CCc1nc2ccccc2n1-c1ccccc1)Nc1ccc(N2CCCCC2)cc1 | 2.85
64 | Cc1ccc(N(C)S(=O)(=O)c2cccc(C(=O)NCC(c3ccco3)N3CCCC3)c2)cc1 (stereo not drawn) | -62.5
65 | O=C(Nc1ccc2ccccc2c1)c1ccc(Cl)cc1Cl | 31
66 | Cc1cc(C)c2c(CCl)cc(=O)oc2c1 | -1.06

Row | Structure (SMILES) | hERG current change (%, negative = inhibition) at 10uM [%]
67 | COc1ccc(C(C)(C)C)cc1NC(=O)CN1C(=O)C(=O)N(Cc2ccco2)C1=O | 2.86
68 | CCCCCN(C(=O)CCC(=O)OCc1ccc(Cl)cc1Cl)c1c(N)n(CCCC)c(=O)[nH]c1=O | -50.1
69 | CCCCC(NC(=O)Cc1c(C)c2cc3c(-c4ccccc4)coc3c(C)c2oc1=O)C(=O)O (stereo not drawn) | 13.2
70 | CC1CCN(CCCNC(=O)CN2C(=O)CSc3ccc(S(=O)(=O)N4CCOCC4)cc32)CC1 | 6.31
71 | CC1(C(=O)N/N=C/c2ccc3c(c2)OCO3)CC1(Br)Br (stereo not drawn) | -5.57
72 | CCC(C)N(CCNC(=O)c1ccc2c(c1)NC(=O)c1ccccc1S2)C1CCCCC1 (stereo not drawn) | -66.4
73 | CCC(C)[C@H](NC(=O)NCc1ccccc1Cl)C(=O)OC (stereo partly drawn) | 12
74 | O=C(c1cc(O)c(O)c([N+](=O)[O-])c1)c1ccccc1F | 2.56
75 | CC1(C)CC(N2CCCC2)=CC(=[N+]2CCCCCC2)C1.[I-] | -8.68
76 | CCn1c(SCC(=O)Nc2nc3ccc(OC)cc3s2)nnc1-c1ccoc1C | -32.3
77 | CN1CCC(=O)N([C@H](CSc2ccc(Br)cc2)c2ccccc2)CC1 | -83.7
78 | CCOc1ncccc1C(=O)OCC(=O)Nc1ccc(C)c(S(=O)(=O)N2CCOCC2)c1 | -27
79 | O=C(/C=C/c1cccc(F)c1)N1CCN(c2ncccn2)CC1 | 7.29
80 | O=C(O)C1CC(=O)N(c2ccc(F)cc2)C1 (stereo not drawn) | 14.1
81 | CCN(CC)CCNCc1ccc(-c2ccc(Cl)cc2)o1.Cl | -72.8
82 | CC[C@@]12C(=O)N(c3cccc(F)c3)C(=O)N1[C@H](c1cccc(C)c1)[C@@H]1C(=O)N(Cc3ccccc3)C(=O)[C@@H]12 | 0.427
83 | CCCCn1nnc(NC(=O)c2ccc(-c3ccccc3[N+](=O)[O-])o2)n1 | -14.2
84 | O=C(COC(=O)c1ccco1)NCc1ccc(Cl)cc1 | 4.21
85 | CCCOc1ccc(N2C(=O)C3C(C(C)C)NC4(C(=O)c5ccccc5C4=O)C3C2=O)cc1 (stereo not drawn) | -0.496
86 | O=S(=O)(NCC1CCN(S(=O)(=O)c2ccccc2)CC1)c1ccccc1 | -9.78
87 | O=C(Cc1cscn1)c1ccc(O)cc1O | -9.71
